This note sets out measurements from PubChem BioAssay (NCATS).

Inconclusive results are not listed. Activity calls are given as the source filed them. Unless noted, calls follow the shape of the dose curve; as a rule, active = well fitted curve in the direction sought with a large enough effect; inconclusive = small, poorly fitted or top-dose-only effect, or another doubt; inactive = no such curve, though single readings can be large; an effect the other way counts as inactive or inconclusive.

The nature of assay [1]: qHTS for Inhibitors of the Functional Ribonucleoprotein Complex (vRNP) of Lassa (LASV) Arenavirus: LASV Primary Screen - GLuc reporter signal (AID 1347082; calls by dose curve; tested in HEK293 reporter line; also: series mostly up to about 57 µM; nearly all actives have a fitted effect of over 60% in size).
Assay [2] is described as follows: qHTS for Inhibitors of the Functional Ribonucleoprotein Complex (vRNP) of Lassa (LASV) Arenavirus: Viability assay - alamar blue signal for LASV Primary Screen (AID 1347083; calls by dose curve; tested in HEK293 reporter line; also: series mostly up to about 57 µM; nearly all actives have a fitted effect of over 80% in size).
Assay [3] is described as follows: qHTS for Inhibitors of the Functional Ribonucleoprotein Complex (vRNP) of Lymphocytic Choriomeningitis Arenaviruses (LCMV): Viability assay - alamar blue signal for LCMV Primary Screen (AID 1347085; calls by dose curve; tested in HEK293 reporter line; also: series mostly up to about 57 µM; nearly all actives have a fitted effect of over 80% in size).
For assay [4], the target named is Nucleoprotein (Lymphocytic choriomeningitis virus (strain Armstrong)) (UniProt P09992). Kind of assay: qHTS for Inhibitors of the Functional Ribonucleoprotein Complex (vRNP) of Lymphocytic Choriomeningitis Arenaviruses (LCMV): LCMV Primary Screen - GLuc reporter signal (AID 1347086; calls by dose curve; also: series mostly up to about 57 µM; nearly all actives have a fitted effect of over 70% in size).
The nature of assay [5]: qHTS of pediatric cancer cell lines to identify multiple opportunities for drug repurposing: Primary screen for TC32 cells (AID 1347089). Also: nearly all actives have a fitted effect of over 60% in size. Put shortly:
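A viability screen of TC32 cells was run over 48 h, with primary MIPE doses spanning 0.78 nM–46 µM and NPC doses 0.59 nM–46 µM. ATP luminescence (CellTiter-Glo) served as the read-out.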

The nature of assay [6]: qHTS of pediatric cancer cell lines to identify multiple opportunities for drug repurposing: Primary screen for DAOY cells (AID 1347090). Also: nearly all actives have a fitted effect of over 55% in size. Also: potency is read from the fitted curve at half-maximal effect. An outline of the steps: (§1)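 Cell viability, CellTiter-Glo luminescence; 500-1,000 cells/well, 8- or 11-point titration, 48 h compound exposure at 37 degrees C, 5% CO2. Controls: DMSO neutral, bortezomib 2.3 µM final as positive.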
Assay [7] is described as follows: qHTS of pediatric cancer cell lines to identify multiple opportunities for drug repurposing: Primary screen for SJ-GBM2 cells (AID 1347091). Also: potency is read from the fitted curve at half-maximal effect. An outline of the steps:
as §1

Assay [8] in a line: qHTS of pediatric cancer cell lines to identify multiple opportunities for drug repurposing: Primary screen for A673 cells (AID 1347092). Also: nearly all actives have a fitted effect of over 45% in size. Put shortly:
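Titration-based qHTS on A673 cells: MIPE compounds spanned 11 points (0.78 nM to 46 µM final), NPC compounds 8 points (0.59 nM to 46 µM final). Viability after 48 h was measured by ATP luminescence.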

Chain of Nucleoprotein (Lymphocytic choriomeningitis virus (strain Armstrong)) (P09992 whole entry, looked up): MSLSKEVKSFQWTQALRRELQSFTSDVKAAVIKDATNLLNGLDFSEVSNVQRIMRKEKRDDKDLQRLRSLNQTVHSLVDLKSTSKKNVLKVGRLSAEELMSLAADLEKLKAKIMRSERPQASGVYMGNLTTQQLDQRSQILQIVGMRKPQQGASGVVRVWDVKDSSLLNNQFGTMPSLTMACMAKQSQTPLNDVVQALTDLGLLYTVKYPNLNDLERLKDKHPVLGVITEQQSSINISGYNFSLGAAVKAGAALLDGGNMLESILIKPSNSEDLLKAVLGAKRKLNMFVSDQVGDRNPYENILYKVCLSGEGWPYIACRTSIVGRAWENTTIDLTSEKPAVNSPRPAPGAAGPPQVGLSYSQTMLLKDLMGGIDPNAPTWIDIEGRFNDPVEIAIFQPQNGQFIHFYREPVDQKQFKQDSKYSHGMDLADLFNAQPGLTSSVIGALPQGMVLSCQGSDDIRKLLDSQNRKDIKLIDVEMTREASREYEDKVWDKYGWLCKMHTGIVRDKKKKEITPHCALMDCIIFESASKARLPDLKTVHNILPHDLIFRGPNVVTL

For the compound `Clc1cccc(SC2CCNCC2)n1`, the Potency entry in assay [1], in assay [2], in assay [3], in assay [4], in assay [5] and in assay [6] was “inactive” each time. The Potency entry in assay [7] and in assay [8] was “inactive” each time.

`NC(=O)c1cc([N+](=O)[O-])cc([N+](=O)[O-])c1`: the Potency result in assay [1], in assay [2], in assay [3], in assay [4], in assay [5] and in assay [6] was “inactive” in each case. Also, the Potency entry in assay [8] is “inactive”.

As to `CC(C)C[C@H](CN)CC(=O)O`, the Potency result in assay [1], in assay [2], in assay [3], in assay [4], in assay [5] and in assay [6] was “inactive” each time. The Potency entry in assay [7] and in assay [8] was “inactive” throughout.

For the compound `C[C@]12CCC(=O)C=C1CC[C@@H]1[C@@H]2CC[C@]2(C)C(=O)CC[C@@H]12`, the Potency result in assay [1], in assay [2], in assay [3], in assay [4], in assay [5] and in assay [6] was “inactive” in each case. In assay [8], the Potency result was “inactive”.

For the compound `O=c1[nH]c2ccccc2n1C1CCNCC1`, the Potency result in assay [1], in assay [2], in assay [3], in assay [4], in assay [5] and in assay [6] was “inactive” in each case. In addition, the Potency result in assay [8] was “inactive”.

`C[C@]12CC[C@H]3[C@@H](CCC4=CC(=O)CC[C@@H]43)[C@@H]1CC[C@@H]2OC(=O)CCc1ccco1`: the Potency entry in assay [1], in assay [2], in assay [3], in assay [4], in assay [5] and in assay [6] was “inactive” throughout. Moreover, the Potency entry in assay [8] was “inactive”.

In the case of `CC(C)(N)Cc1ccccc1Cl`, the Potency result in assay [1], in assay [2], in assay [3], in assay [4], in assay [5] and in assay [6] was “inactive” in each case. For the same compound, the Potency entry in assay [8] was “inactive”.

On to `CC(C)=CC1C(C(=O)OCN2C(=O)C3=C(CCCC3)C2=O)C1(C)C` (centres undefined), for which the Potency result in assay [1], in assay [2], in assay [3], in assay [4], in assay [5] and in assay [6] was “inactive” each time. Moreover, the Potency entry in assay [8] is “inactive”.

With `C[C@]12CC[C@@H]3c4ccc(OC(=O)N(CCCl)CCCl)cc4CC[C@H]3[C@@H]1CC[C@@H]2O`, the Potency result in assay [1], in assay [2], in assay [3], in assay [4], in assay [5] and in assay [6] was “inactive” throughout. In addition, the Potency entry in assay [8] is “inactive”.

In the case of `CC(C)c1c(CN(C)C(C)Cc2ccccc2)n(C)n(-c2ccccc2)c1=O` (centres undefined), the Potency result in assay [1], in assay [2], in assay [3], in assay [4], in assay [5] and in assay [6] was “inactive” each time. The Potency entry in assay [8] is “inactive”.

On to `COP(=S)(OC)SCN1C(=O)c2ccccc2C1=O`, for which the Potency entry in assay [1], in assay [2], in assay [3], in assay [4], in assay [5] and in assay [7] was “inactive” throughout.

As to `C[C@]12CCC(=O)C=C1CC[C@@H]1[C@@H]2CC[C@@]2(C)[C@H]1CC[C@]2(C)O`, the Potency result in assay [1], in assay [2], in assay [3], in assay [4], in assay [5] and in assay [6] was “inactive” throughout. Also, the Potency result in assay [8] was “inactive”.

With `C[C@@H]1CC2=CC(=O)CC[C@@H]2[C@H]2CC[C@@]3(C)[C@@H](CC[C@]3(C)O)[C@@H]21`, the Potency result in assay [1], in assay [2], in assay [3], in assay [4], in assay [5] and in assay [6] was “inactive” throughout. Besides, the Potency entry in assay [8] is “inactive”.

With `CC(=O)NC1CCSC1=O` (centres undefined), the Potency result in assay [1], in assay [2], in assay [3], in assay [4], in assay [5] and in assay [6] was “inactive” each time. Further, the Potency result in assay [8] was “inactive”.

Turning to `COc1cc(C(=O)NS(=O)(=O)c2ccccc2C)ccc1Cc1cn(C)c2ccc(NC(=O)OC3CCCC3)cc12`, the Potency entry in assay [1], in assay [2] and in assay [4] was “inactive” throughout.

Turning to `O=C1CN=C(c2ccccc2)c2cc([N+](=O)[O-])ccc2N1`, the Potency entry in assay [1], in assay [2], in assay [3], in assay [4], in assay [5] and in assay [6] was “inactive” in each case. Also, the Potency entry in assay [8] was “inactive”.

Regarding `CCC1(CC)C(=O)C=CNC1=O`, the Potency result in assay [1], in assay [2], in assay [3], in assay [4], in assay [5] and in assay [6] was “inactive” each time. Besides, in assay [8], the Potency result is “inactive”.

Take `Oc1ccc(Cl)cc1`: the Potency entry in assay [1], in assay [2], in assay [3], in assay [4], in assay [5] and in assay [6] was “inactive” throughout. For the same compound, the Potency entry in assay [8] is “inactive”.

For `O=c1oc2ccccc2c(O)c1Cc1c(O)c2ccccc2oc1=O`, the Potency entry in assay [1], in assay [2], in assay [3], in assay [4], in assay [5] and in assay [6] was “inactive” throughout. Also, the Potency entry in assay [8] is “inactive”.

For the compound `O=C1c2ccccc2C(=O)C1C(=O)C(c1ccccc1)c1ccccc1`, the Potency result in assay [1], in assay [2], in assay [3] and in assay [4] was “inactive” each time. In addition, the Potency in assay [6] was 26.6 µM (active).

Take `CN1CCC(O)(c2ccc(F)cc2)C(C(=O)c2ccc(F)cc2)C1` (centres undefined): the Potency result in assay [1], in assay [2], in assay [3], in assay [4], in assay [5] and in assay [6] was “inactive” in each case. Also, the Potency entry in assay [8] is “inactive”.

Take `C=CCC1([C@H](C)CCC)C(=O)NC(=O)NC1=O`: the Potency result in assay [1], in assay [2], in assay [3], in assay [4], in assay [5] and in assay [6] was “inactive” in each case. In addition, the Potency result in assay [8] is “inactive”.

On to `O=c1c(C2CC(c3ccc(-c4ccc(Br)cc4)cc3)Cc3ccccc32)c(O)sc2ccccc12` (centres undefined), for which the Potency entry in assay [1], in assay [2], in assay [3], in assay [4], in assay [5] and in assay [8] was “inactive” each time. For the same compound, the Potency in assay [7] is 11.9 µM (active).

On to `CC(C)Cc1ccc(C(C)C(=O)O)cc1` (centres undefined), for which the Potency entry in assay [1], in assay [2] and in assay [4] was “inactive” each time.

Turning to `CCc1cc2c(s1)-n1c(C)nnc1CN=C2c1ccccc1Cl`, the Potency entry in assay [1], in assay [2], in assay [3], in assay [4], in assay [5] and in assay [6] was “inactive” each time. In addition, the Potency result in assay [8] is “inactive”.

For `CN1C(=O)COc2c(C(=O)NC3CN4CCC3CC4)cc(Cl)cc21` (centres undefined), the Potency result in assay [1], in assay [2], in assay [3], in assay [4], in assay [5] and in assay [6] was “inactive” each time. Also, the Potency entry in assay [8] was “inactive”.

In the case of `O=C(O)c1ccc(=O)[nH]c1`, the Potency entry in assay [1], in assay [2], in assay [3], in assay [4], in assay [5] and in assay [6] was “inactive” each time. Besides, the Potency result in assay [8] was “inactive”.

Consider `C[C@]12CC[C@H]3[C@@H](CCC4=CC(=O)CC[C@@H]43)[C@@H]1CC[C@@H]2OC(=O)CCC1CCCCC1`, for which the Potency entry in assay [1], in assay [2], in assay [3], in assay [4], in assay [5] and in assay [6] was “inactive” each time. Also, the Potency result in assay [8] is “inactive”.

Take `CCCCCCCCCC(=O)O[C@H]1CC[C@H]2[C@@H]3CCC4=CC(=O)CC[C@@H]4[C@H]3CC[C@]12C`: the Potency entry in assay [1], in assay [2], in assay [3], in assay [4], in assay [6] and in assay [7] was “inactive” each time. In assay [8], the Potency entry was “inactive”.
